# Measurements published in PubChem BioAssay AID2673 (National Center for Advancing Translational Sciences (NCATS), 2010).
# Results filed as inconclusive are left out. Values without a mark were called inactive. Active and inactive are the calls of the source. Calls follow the shape of the dose curve; as a rule, active = well fitted activation curve with a large enough effect; inconclusive = small, poorly fitted or top-dose-only effect; inactive = no such curve, though single readings can be large or run the other way.
# Assay: qHTS Multiplex Assay to Identify Dual Action Probes in a Cell Model of Huntington: Cytoprotection confirmation (ATP)
# Details: PC12 HttQ103 induced, ATP luminescence 40 h; series mostly up to 46.1 µM; cytoprotection, positive = protection: at the top concentration
# From the text: NIH Chemical Genomics Center [NCGC]
# NIH Molecular Libraries Probe Production centers Network [MLPCN]
# Assay Submitter (PI): Wei Zheng
# Huntington's disease is a neurodegenerative disorder caused by a trinucleotide repeat expansion in Exon 1 of the Huntingtin gene. The CAG trinucleotide encodes glutamine and polyglutamine expansions cause cell death in selective areas of the brain. Huntington polyglutamine repeats have the tendency to form aggregates which are observable in later stages of the disease. The exact nature of the aggregates, whether toxic, protective, or insignificant, is unclear.
# A stable PC12 cell line containing a gene fusion of Exon 1 of the Huntingtin gene linked to GFP under the control of the inducible ecdysone promoter were used as the cell-based model of Huntington Disease for high throughput screening. Exon 1 of the Huntingtin gene contained an expansion of 103 polyglutamines (Q103) which, when expressed, caused cell death and distinct, bright GFP aggregates. The amount of cell death and the size and intensity of GFP aggregates increased over time and induction level. The cell death were quantified with a measurement of ATP content in the cells. A maximal 40-50% of cell death was observed when the Huntington gene was induced in this cell line.
# We optimized this assay in a homogeneous 1536 well format. A quantitative high throughput screen (qHTS) was conducted on the PC12 cells which were induced to express the toxic fusion construct. Small molecules which prevented cell death were identified by using a luminescent ATP quantification method (Perkin Elmer's ATPlite).
# PC12 cells stably containing a construct with an ecdysone inducible promoter expressing GFP fused to the exon 1 of HTTQ103 (Huntington protein which containing a 103 ployglutamine expansion) were used.
# NCGC Assay Protocol Summary:
# Sequence, Parameter, Description
# 1, Reagent, 5 uL 1500 cells/well 1536 TC treated White clear bottom plate
# 2, Compound, 23 nL Tebufenozide inducer (100 nM final) to all columns
# 3, Compound, 23 nL 40 uM to 0.5 nM Libraries
# 5, Reagent, 5 ul ATPLite cell death assay reagent
# 6, Detector, 4 sec integration with a Viewlux Luminescent
# Media consisted of phenol red free DMEM + 5% equine serum (Hyclone # SH30072.03 ), 5% supplemented Bovine Calf Serum (Hyclone # SH30074.03 ), 1x pen/strep, no G418
Structure (SMILES),Potency,"cytoprotection, positive = protection"
Cn1nnnc1Sc1ncnc2scc(-c3ccc(S(C)(=O)=O)cc3)c12,17.8 µM (active),–
Cn1nnnc1Sc1ncnc2scc(-c3cccc(N)c3)c12,–,3.36%
C#CCN(C)CCCOc1ccc(Cl)cc1Cl,–,24.5%
CN(C)CCCSc1ccccc1NC(=O)/C=C\c1ccccc1,–,-24.2%
O=C(Nc1cccnc1)Nc1ccccc1Cl,–,-24.8%
Cc1ccccc1-c1csc2ncnc(Sc3nnnn3C)c12,–,13%
Cn1nnnc1Sc1ncnc2scc(-c3cccc([N+](=O)[O-])c3)c12,25.1 µM (active),–
COc1ccccc1-c1csc2ncnc(Sc3nnnn3C)c12,–,23.1%
Cn1nnnc1Sc1ncnc2scc(-c3ccc[nH]3)c12,12.6 µM (active),–
CC(=O)c1n[nH]nc1NC(=O)c1ccccc1,–,-12.5%
Cn1nnnc1Sc1ncnc2scc(-c3cccc4ccccc34)c12,8.91 µM (active),–
COc1ccccc1-n1nnnc1S(=O)(=O)Cc1ccc(Cl)cc1,–,10.7%
CCOC(=O)c1sc2nc(N3CCOCC3)c3c(c2c1N)CC(C)(C)N(C)C3,–,-12.7%
COc1ccc(C2=Nc3cc(C)ccc3OC2)cc1,–,-74.7%
CNCCCN1c2ccccc2CCc2ccccc21,–,-12.1%
Cn1nnnc1Sc1ncnc2scc(-c3ccc4c(c3)OCO4)c12,22.4 µM (active),–
CC(=O)c1ccccc1-c1csc2ncnc(Sc3nnnn3C)c12,31.6 µM (active),–
O=Nc1c(-c2c(O)[nH]c3ccccc23)[nH]c2ccccc12,–,-39.2%
C=C(C)C(=O)OCCCCCCOc1ccc(C(=O)O)cc1,–,1.06%
Cc1ccccc1N=C(N)Nc1ccccc1C,–,-20.4%

Structure (SMILES),Potency,"cytoprotection, positive = protection"
Cn1nnnc1Sc1ncnc2scc(-c3cccc(Br)c3)c12,–,-108%
CCOC(=O)c1noc(C)c1C(=O)Nc1cccc(F)c1,–,-11.4%
O=C(N/N=C/c1ccc(O)c(O)c1)c1ccc(CSc2cccc3cccnc23)cc1,–,-39%
Cn1nnnc1Sc1ncnc2scc(-c3ccccc3Cl)c12,31.6 µM (active),–
Cc1cccc(-c2csc3ncnc(Sc4nnnn4C)c23)c1,31.6 µM (active),–
Cn1nnnc1Sc1ncnc2scc(-c3cccc(C(F)(F)F)c3)c12,14.1 µM (active),–
Fc1cccc(Cl)c1Cn1nnc2c(-n3ccnc3)ncnc21,–,7.87%
Cn1nnnc1Sc1ncnc2scc(-c3ccccc3F)c12,–,27.7%
NC(=O)C1CCN(CCC(=O)Nc2ccc(Br)cc2)CC1,–,-5.63%
CC(=O)c1cccc(-c2csc3ncnc(Sc4nnnn4C)c23)c1,10 µM (active),–
CCc1nc(SCC(=O)Nc2nc3c(s2)CCCC3)c2ccccc2n1,–,-1.68%
CC(=O)OCC1=C(C(=O)O)N2C(=O)[C@@H](NC(=O)Cc3cccs3)[C@H]2SC1,–,-25.3%
Cn1nnnc1Sc1ncnc2scc(-c3ccc4c(=O)ccoc4c3)c12,–,-107%
Cc1cccc(/C=N/NC(=O)c2cc3c(s2)-c2ccccc2CC3)c1,–,-29.8%
Cn1nnnc1Sc1ncnc2scc(-c3cnc(N)nc3)c12,35.5 µM (active),–
Cn1nnnc1Sc1ncnc2scc(-c3cccc(S(C)(=O)=O)c3)c12,–,-108%
Cn1nnnc1Sc1ncnc2scc(-c3ccc(N)cc3)c12,–,6.19%
Cn1nnnc1Sc1ncnc2scc(-c3ccc(C(=O)OC(C)(C)C)cc3)c12,–,-75.7%
COc1ccc(-c2[nH]ncc2-c2ccc3c(c2)OCCO3)c(O)c1,–,-4.71%
CS(=O)(=O)c1ccc([C@H](O)[C@H](CO)NC(=O)C(Cl)Cl)cc1,–,-10.2%
